Screening results: PubChem, several laboratories
A selection: hits, their analogues and other compounds. The true share with any hit is near 6.6%.
Mdm2 MdmX PPI – disrupts the human Mdm2-MdmX interaction; SaOS-2 split-luciferase Mdm2/MdmX complementation, luminescence; O15151+Q00987; inhibition, % at 8 µM; actives 3% (n = 330,000); AID 485346;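 active = inhibition of at least 50% at 8 µM in the primary screen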
Target sequence (O15151 whole entry, looked up): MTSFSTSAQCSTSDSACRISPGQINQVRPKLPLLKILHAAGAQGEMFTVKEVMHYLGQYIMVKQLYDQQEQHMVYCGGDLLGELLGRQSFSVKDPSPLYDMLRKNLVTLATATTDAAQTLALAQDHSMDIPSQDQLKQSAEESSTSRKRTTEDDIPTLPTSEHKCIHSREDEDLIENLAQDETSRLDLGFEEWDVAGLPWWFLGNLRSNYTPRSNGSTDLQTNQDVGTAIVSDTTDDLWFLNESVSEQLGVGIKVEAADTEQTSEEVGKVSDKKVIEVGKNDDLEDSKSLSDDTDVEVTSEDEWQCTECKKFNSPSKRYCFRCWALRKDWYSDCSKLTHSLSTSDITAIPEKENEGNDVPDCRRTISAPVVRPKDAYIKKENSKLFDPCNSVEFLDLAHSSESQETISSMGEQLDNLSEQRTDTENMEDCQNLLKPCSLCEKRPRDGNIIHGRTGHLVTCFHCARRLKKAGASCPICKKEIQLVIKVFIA
Target sequence (Q00987 whole entry, looked up): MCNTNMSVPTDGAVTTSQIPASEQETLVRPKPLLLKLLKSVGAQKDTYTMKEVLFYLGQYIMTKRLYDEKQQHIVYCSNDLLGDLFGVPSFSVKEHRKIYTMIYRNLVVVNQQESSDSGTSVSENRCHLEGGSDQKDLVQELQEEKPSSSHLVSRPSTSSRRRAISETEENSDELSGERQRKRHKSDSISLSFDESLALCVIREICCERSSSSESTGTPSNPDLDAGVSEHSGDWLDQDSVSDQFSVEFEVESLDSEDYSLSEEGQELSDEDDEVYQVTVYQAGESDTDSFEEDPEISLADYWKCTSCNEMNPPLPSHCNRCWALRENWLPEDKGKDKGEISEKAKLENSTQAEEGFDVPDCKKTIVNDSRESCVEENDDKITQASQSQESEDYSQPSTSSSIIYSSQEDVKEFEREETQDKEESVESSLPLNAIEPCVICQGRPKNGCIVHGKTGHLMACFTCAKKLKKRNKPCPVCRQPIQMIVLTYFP
CSC inhib – cancer stem cell inhibition; cancer stem cell-like cells viability, luminescence; inhibition, % at 7.5 µM; actives 1.1% (n = 300,000); in the data active = inhibition above about 75%; tested in HMLE shEcad cells
Beta apoptosis – beta cell apoptosis inhibition; INS-1E cytokine-induced death, ATP luminescence, 48 h; percent of positive-control rescue, neutral wells zero; protection from apoptosis, % (test concentration not listed); actives 0.8% (n = 300,000);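 active = Every replicate reaches about 75%, or at least half do and their mean reaches it too, limit read from the data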;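 note: 0% = cytokine-treated negative control wells and 100% = positive control rescue; higher means more ATP so stronger rescue from cytokine killing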
GRIN3A LBD mod – NR3A (human) ligand-binding domain modulation. Tm shift relative to glycine control, % at 25 µM. NR3A LBD differential scanning fluorimetry, Tm shift; 0% = protein alone, 100% = glycine-bound protein. AID 1259313. actives 2.5% (n = 340,000);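 active = melting temperature shift of at least 10% of the positive control shift, at one fixed dose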
Gli-Sufu block – Gli-Sufu pathway antagonism | Sufu-KO-LIGHT fibroblasts, Gli luciferase reporter luminescence | inhibition, % at 5 µM | actives 0.74% (n = 340,000);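 active = inhibition above about 55%, limit read from the data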;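 note: 0% = DMSO-treated cells and 100% = wells with medium but no cells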
MPTP block – blocks calcium-induced mitochondrial swelling; isolated mouse mitochondria, Ca2+ swelling absorbance, 30 min; inhibition, % at 10 µM; actives 1.4% (n = 360,000); AID 602449;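 active = inhibition of 50% or more, scaled per plate between neutral and stimulator controls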;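 note: 0% = DMSO wells given calcium and 100% = 1 mM EGTA wells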
Starred values were filed as active, the others as inactive; · = no result shown.

SMILES | Mdm2 MdmX PPI | CSC inhib | Beta apoptosis | GRIN3A LBD mod | Gli-Sufu block | MPTP block
CCc1ccc2nc(/N=C(\N)NC(=O)c3ccccc3)nc(C)c2c1 | -17 | 11 | -1 | 9 | 42 | 8
COc1cccc(-c2ncc3ccccc3c2COC(=O)CCC(=O)O)c1 | 16 | -18 | -1 | 1 | 5 | -2
O=C(CSc1nc2ccccc2c(=O)[nH]1)Nc1ccc(N2CCOCC2)cc1 | 13 | -21 | 4 | 17* | -1 | -1
CC(C)(C)OC(=O)NCc1ccc(NC(=O)c2nc[nH]c2C(=O)N[C@@H](Cc2ccccc2)C(=O)OC(C)(C)C)cc1 | 37 | -17 | 22 | 3 | -32 | 0
Cc1cccc(NC2=C/C(=N/S(=O)(=O)c3cccs3)c3ccccc3C2=O)c1 | · | 119* | 105* | -3 | 34 | 7
Cc1ccc(S(=O)(=O)CC(=O)N(CCCN2CCOCC2)c2nc3c(F)cccc3s2)cc1 | 2 | -6 | -3 | 3 | -5 | -4
COc1ccc2c(C)nc(N/C(N)=N/S(=O)(=O)c3ccc(C)cc3)nc2c1 | -4 | 1 | · | 0 | 8 | 0
O=c1c2ccccc2oc2cc(OCc3cccc(F)c3)cc(O)c12 | 2 | 16 | 6 | 0 | 2 | 0
CCc1ccc(NC(=O)c2ccc(NC3=NC4CS(=O)(=O)CC4S3)cc2)cc1 (stereo unspecified) | 21 | -2 | 2 | 13* | -24 | 0
CCOc1cc(OCC)cc(C(=O)N2CCC[C@@H]2C(=O)N2CCC[C@@H]2C(=O)NCc2ccccc2Cl)c1 | · | · | · | · | · | 0
CCn1c2ccccc2c2cc(NC(=O)COc3ccccc3OC)ccc21 | 38 | 63 | -7 | -13 | 5 | -2
COc1ccc(N(C)S(=O)(=O)c2cccc(C(=O)Nc3ccc(-n4cnnn4)cc3)c2)cc1 | 1 | -4 | 6 | 26* | · | 3
CCn1cc(/C=N\NC(=O)Cc2ccc([N+](=O)[O-])cc2)c(C)n1 | 20 | -12 | -3 | -7 | 1 | 1
CC(C)(C)N(Cc1ccccc1)C(=O)c1cc2ccccc2o1 | 5 | 78* | 0 | 0 | 11 | 0
N#C/C(=C\c1ccc(OCc2ccccc2)cc1)C(N)=O | -25 | 4 | -4 | 12* | -15 | -2
CCOC(=O)C1(CCOc2ccccc2)CCN(Cc2nccn2CC)CC1 | 9 | 7 | -2 | -19 | -9 | 6
C[C@@H](NCCc1ccc(O)cc1)[C@@H](O)c1ccc(O)cc1 | -10 | -14 | -2 | 2 | 31 | -1
COc1cc2nc(N(CCCN(C)C)C(=O)c3ccc(S(=O)(=O)N4CCc5ccccc5C4)cc3)sc2cc1OC | 30 | -5 | · | 1 | 23 | 30
O=Cc1ccc(Oc2cc(-c3ccccc3)nc(-c3ccccc3)n2)cc1 | 19 | 100* | 9 | -7 | -7 | -29
CCC(=C(c1ccc(OC)cc1)c1ccc(OC)cc1)c1cn(CC(O)CN2CCN(C)CC2)c2ccccc12 (stereo unspecified) | · | 107* | 1 | -14 | 3 | -1
C=C1CCC[C@]2(C)C[C@H]3OC(=O)C(CN4CCOCC4)[C@H]3C[C@@H]12 (stereo partly specified) | 30 | 12 | -7 | 1 | 1 | 1
CC(=O)Nc1ccc(NC2=CC(=O)c3ccccc3C2=O)cc1 | -19 | 17 | 18 | 1 | -2 | 3
CN1CCN(S(=O)(=O)c2cc([N+](=O)[O-])ccc2N/N=C/c2ccc(Cl)cc2)CC1 | 46 | -12 | 4 | 2 | -1 | 0
O=C1NC[C@@H](CCCCN2CCN(CCc3ccc(O)cc3)C(=O)C2=O)N(CCC2CCCCC2)C1=O | · | · | · | · | · | -2
CC[C@@H]1CCCCc2ccccc2[C@@H](C(=O)C[C@@H](O)CC(C)=O)OC1=O | 21 | · | -13 | 0 | 30 | 0
SMILES | Mdm2 MdmX PPI | CSC inhib | Beta apoptosis | GRIN3A LBD mod | Gli-Sufu block | MPTP block
O=C(COc1ccccc1-c1ccccc1)N/N=C/c1ccc2ccccc2c1 | · | 100* | 97* | 8 | 47 | 0
COc1cccc2c1C(=N)c1c(O)c3c(c(O)c1C2=O)CC(O)(C(C)=O)CC3OC1CC(N)C(O)C(C)O1 (stereo unspecified) | · | · | · | 0 | 75* | 9
CC1Sc2ccc(S(=O)(=O)CCC(=O)N3CCN(c4ccccc4F)CC3)cc2NC1=O (stereo unspecified) | 27 | 6 | 1 | 1 | -3 | -4
O=C(Cc1ccc(Cl)cc1)c1c[nH]c(C(=O)NCc2cccnc2)c1 | 6 | 13 | 107* | 0 | -8 | 0
Cc1c(Cl)cccc1NC(=S)N(CCCN1CCOCC1)Cc1cccs1 | 12 | -13 | -4 | 17* | 8 | -1
CCOC(=O)C1CCN(Cc2ccccn2)CC1 | -21 | -2 | -3 | · | · | ·
COc1ccc(OC)c(-c2cc(C3CCN(c4ncccc4[N+](=O)[O-])CC3)[nH]n2)c1 | 32 | · | -8 | -10 | -12 | 0
O=C(CSc1nc2ccccc2s1)Nc1ccc2c(c1)OCO2 | -6 | -8 | -3 | 14* | -6 | 14
CCCC[n+]1ccn(C2=C([O-])c3ccccc3C(=O)/C2=N\S(=O)(=O)c2ccc(Cl)cc2)c1 | 34 | 27 | 114* | -4 | -8 | 4
O=C(/C=C/c1ccncc1)c1ccc(NC(=O)c2ccccc2F)cc1 | · | 80* | -1 | -6 | -13 | -1
COc1ccc(C(=O)N/N=C/c2cc3ccccc3[nH]c2=O)cc1 | -15 | · | · | 18* | 2 | -5
COc1ccccc1NS(=O)(=O)c1cc([N+](=O)[O-])ccc1N/N=C/c1c(C)[nH]c2ccccc12 | 17 | 11 | · | 29* | 4 | 0
O=C(Nc1ccc(-c2nc3c(ccc4ccccc43)o2)cc1)c1ccco1 | -7 | -10 | 31 | 35* | -20 | 2
Cn1c2ccccc2c2cc(/C=N/NC(=O)c3ccc(N)cc3)ccc21 | 19 | 32 | 17 | 17* | -2 | 0
CCOC(=O)C1CCN(S(=O)(=O)c2ccc3c(c2)CC(C)N3C(=O)C2CCC2)CC1 (stereo unspecified) | 24 | 2 | 0 | 24* | -4 | 0
CC(C)C[C@H](NC(=O)OCC1c2ccccc2-c2ccccc21)C(=O)O | · | · | · | 2 | -66 | -3
CCc1cc2c(=O)c(-c3cnn(-c4ccccc4)c3)c(C)oc2cc1OCC(=O)Nc1cccc(C)c1 | 2 | 43 | -4 | -18 | 0 | 3
c1ccc(Cc2ccc(OCCCNC3CCCC3)cc2)cc1 | 39 | 46 | 1 | · | · | ·
Cc1ccc(Cn2cc(/C=N/NC(=O)Cc3nnc(NC(=O)c4ccc(C)cc4)s3)c3ccccc32)cc1 | 17 | -2 | 11 | 13* | -1 | -2
Cc1ccc(OCC(=O)N/N=C/c2c[nH]c3ccccc23)c([N+](=O)[O-])c1 | 30 | 2 | -2 | 24* | -2 | 2
O=C(Nc1nc(-c2cccs2)cs1)c1ccc(Cl)s1 | -23 | 62 | · | 28* | -13 | 4
Cc1ccccc1N=Nc1c(O)[nH]c2ccccc12 | -26 | 10 | -6 | 3 | 8 | 4
Cc1ccc2c(c1C)OC(=O)CC2(C)C | 7 | -19 | -9 | 0 | -6 | -9
